# Screening results (PubChem BioAssay)
# Only some compounds are listed: those with a hit (about 5.9% of all), similar ones and a draw of the others.
# GALK inhibitor: blocks human galactokinase activity; 270,000 compounds, 0.007% hits; P51570; Purified GALK, Kinase-Glo residual ATP luminescence; Potency, µM (top dose mostly 57.5 µM), actives largely listed as inhibitors
#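 GALK at 5 nM final was combined with compound, 35 uM ATP and 100 uM galactose in HEPES pH8.0 with MgCl2 and DTT. The reaction ran one hour at room temperature before luminescent ATP detection.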
# RORgamma inh: ROR gamma (mouse) transcription inhibition | P51450 | AID 2551 | 310,000 compounds, 5.4% hits | Drosophila S2 Gal4-RORgamma UAS-luciferase reporter, 20 h | Potency, µM (titrated, usually from 53.6 µM), hits mostly inhibitors; further: nearly all actives have a fitted effect of over 60% in size
# Target sequence (P51450 whole entry, looked up, the tested form may be a part): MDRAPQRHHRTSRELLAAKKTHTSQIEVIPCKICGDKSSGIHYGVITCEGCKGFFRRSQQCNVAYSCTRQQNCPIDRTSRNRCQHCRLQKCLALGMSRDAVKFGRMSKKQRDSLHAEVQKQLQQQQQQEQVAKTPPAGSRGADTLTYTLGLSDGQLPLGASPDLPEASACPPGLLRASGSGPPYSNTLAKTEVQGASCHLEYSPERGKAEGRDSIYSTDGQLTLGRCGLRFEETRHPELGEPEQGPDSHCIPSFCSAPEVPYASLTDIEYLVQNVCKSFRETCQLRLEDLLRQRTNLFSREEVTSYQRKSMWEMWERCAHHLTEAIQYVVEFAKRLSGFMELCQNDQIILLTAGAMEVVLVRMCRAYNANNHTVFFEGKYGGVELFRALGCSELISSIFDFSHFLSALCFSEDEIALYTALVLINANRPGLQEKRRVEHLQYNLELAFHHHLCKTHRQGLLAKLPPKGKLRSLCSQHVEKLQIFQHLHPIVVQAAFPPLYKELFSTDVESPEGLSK
#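 Stably transfected Drosophila Schneider cells are the test system, with ROR gamma fused to Gal4 and luciferase under UAS control; luminescence is read after 20 hr of 700 uM copper sulfate induction at ambient temperature.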
# TrxR1 inh: rat TrxR1 inhibition; O89049; recombinant rTrxR1, NADPH fluorescence consumption, selenite substrate; Potency, µM (titrated, usually from 114 µM), usual class: inhibitors; 390,000 compounds, 1% hits; AID 588453; further: nearly all actives have a fitted effect of over 65% in size
#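 Rat TrxR1 (90 nM in the dispensed reagent) was pre-reduced with 400 uM NADPH for 5 min at room temperature, then incubated with compound for 15 min. After 400 uM selenite was added, NADPH fluorescence (Ex 340/Em 450 nm) was followed for 8 min.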
# Gal4-VP16 FLuc: counter-screen for ROR gamma inhibitors: Gal4-VP16 reporter. AID 2546. 310,000 compounds, 3.5% hits. Drosophila S2 Gal4-VP16 UAS-luciferase, luminescence, 20 h. Potency, µM (highest dose often 53.6 µM), usual class: inhibitors;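 further: Gal4-VP16 expression switched on by copper sulfate through the metallothionein promoter; nearly all actives have a fitted effect of over 50% in size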
# TrxR1 substrate: rat thioredoxin reductase 1 substrate activity; O89049; purified TrxR1 substrate turnover, NADPH consumption readout; Potency, µM (top dose mostly 114 µM); 390,000 compounds, 0.01% hits; AID 588456; further: nearly all actives have a fitted effect of over 50% in size
#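 Rat TrxR1, dispensed at 90 nM, was prereduced with 400 uM NADPH (final) for 5 min at ~22 deg C, then incubated with compound 15 min before 400 uM selenite. A first-read NADPH fluorescence drop versus no-compound background flagged substrates.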
# FBPA coupling cs: counter-screen for Giardia aldolase inhibitors: coupling enzyme system. coupling enzyme system counterscreen, AmpLite Red fluorescence. 290,000 compounds, 0.67% hits. activity change, negative = inhibition, % at 58.2 µM, hits read low; in the data active means activity change below about -30%
#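 First, compound is pin-transferred into glyceraldehyde-3-phosphate coupling-enzyme reagent at 57.5 uM final and held 10 min at RT. Next, substrate, coupling system and AmpLite Red are added. After 20 min RT, fluorescence (525/598 nm) is read.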
# Numbers stand for hits; – = inactive; ? = inconclusive; · = not tested or not shown; [ ] = remark or other dose. Unless noted, the call rests on the fitted dose curve; in most records, active means well fitted curve in the direction sought with a large enough effect; inconclusive means small, poorly fitted or top-dose-only effect, or another doubt; inactive means no such curve, though single readings can be large; an effect the other way counts as inactive or inconclusive.
SMILES,GALK inhibitor,RORgamma inh,TrxR1 inh,Gal4-VP16 FLuc,TrxR1 substrate,FBPA coupling cs
COc1ccc(C(=O)NC(=S)Nc2nc(-c3ccc(OC)c(Br)c3)cs2)cc1Br,–,–,–,–,–,·
Cn1c(SCC(=O)Nc2cc(S(=O)(=O)N3CCOCC3)ccc2N2CCOCC2)nnc1-c1ccncc1,–,–,–,–,–,–
Cc1cc(NC(=O)c2sccc2C)n(-c2nc3ccccc3[nH]2)n1,–,1µM,–,3.5µM,–,–
COc1cccc(CNC(=O)Cn2nc(N3CCN(c4ccccc4OC)CC3)ccc2=O)c1,·,·,–,·,–,·
S=C(Nc1ccc(Cl)cc1)NC1CCN(Cc2ccccc2)CC1,–,18µM,–,?,–,–
O=C(NNC(=O)c1ccccc1OCc1ccccc1Cl)c1csc(N2CCOCC2)n1,–,13µM,–,?,–,·
CCCn1c(=O)c(C(=O)NNC(=O)c2ccccc2Cl)c(O)c2ccccc21,–,11µM,–,?,–[0.0914 µM],–
CCC1CCCCN1S(=O)(=O)c1ccc2[nH]c(=O)ccc2c1 (stereo not drawn),·,–,–,–,–,–
Fc1cccc(Cn2cc(C(=S)N3CCCCC3)c3ccccc32)c1,–,7.1µM,–,7.9µM,–,–
COc1ccccc1-c1nnc(SC(C)C(=O)N2CCOCC2)o1 (stereo not drawn),·,·,–,·,–,·
NC(=O)/C=C\C(=O)Nc1cccc(C(F)(F)F)c1,–,?,25µM,13µM,–,–
COC1=C2C[C@@H](C)C[C@H](OC)[C@H](O)[C@@H](C)/C=C(\C)[C@H](OC(N)=O)[C@@H](OC)/C=C\C=C(/C)C(=O)NC(=CC1=O)C2=O,·,?,·,–,·,-65
Cc1ccc2cc(C(c3nnnn3Cc3ccccc3)N3CCc4ccccc43)c(=O)[nH]c2c1 (stereo not drawn),–,–,–,–,–,–
O=C(Nc1ccccn1)c1ccc([N+](=O)[O-])o1,–,?,–,?,–,–
Cc1ccc(S(=O)(=O)c2cc(O)ccc2O)cc1C,–,–,?,–,–,–
COc1ccc(NC(=O)c2cc(-c3ccco3)nc3ccccc23)cn1,·,·,18µM,·,–,·
Cc1ccc2nc(-c3ccccc3)c(CN3CCOCC3)n2c1,–,–,–,?,–,–
Cc1nc2ccc(-c3nc4ccc(N)cc4[nH]3)cc2[nH]1,–,11µM,–,8.9µM,–,–
O=C(O)c1cn(Cc2ccccc2)nc1-c1cccnc1,–,–,–,–,–,–
O=C(CC1NCCc2ccccc21)Nc1ccccc1Cl (stereo not drawn),–,–,–,–,–,–
O=C(Nc1ccncc1)Nc1cccc(C(F)(F)F)c1,–,?,–,–,–,–
COc1cc(C(=O)NC(=S)N2CCCCCC2)cc(OC)c1OC,–,0.89µM,–,2.8µM,–,–
COc1ccc(C(=O)NNC(=O)c2ccc(C(C)(C)C)cc2)cc1,–,–,–,–,–,–
O=C(NCc1n[nH]c(=S)n1-c1ccc(Cl)c(Cl)c1)c1cccs1,–,16µM,–,–,–,–
CCCCc1ccc(NC(=S)N2CCN(C)CC2)cc1,–,11.2µM,–[2.29 µM],?,–,–
SMILES,GALK inhibitor,RORgamma inh,TrxR1 inh,Gal4-VP16 FLuc,TrxR1 substrate,FBPA coupling cs
C/C(CC(=O)Nc1cc(C)cc(C)c1)=N\NC(=O)c1ccccn1,–,–,?,–,–,–
Cc1nc(S/C(=C/c2ccc(-c3cccc(Cl)c3)o2)C(=O)O)n[nH]1,–,1.3µM,–,3.5µM,–,–
O=C(C1=C(O)C(=O)N(Cc2ccco2)C1c1cccnc1)c1cc2ccccc2o1 (stereo not drawn),–,–,13µM,–,–,–
CCc1ccccc1NC(=S)NNC(=O)c1ccccc1Cl,–,?,–,–,–,–
COC(=O)CCC(=O)NNC(=O)c1ccc(Cl)cc1Cl,–,11µM,–,–,–,–
CC(C)OP(=O)(OC(C)C)C1(O)C(=O)Nc2ccc(Br)cc21 (stereo not drawn),–,?,39.8µM,?,–,–
Cc1ccc(C)c2[nH]c(=O)c(C(c3nnnn3C(C)(C)C)N3CC=C(c4ccc(F)cc4)CC3)cc12 (stereo not drawn),–,–[10 µM],71µM,–,–[0.457 µM],–
CNC(=O)/C(C#N)=C1\SC(Cc2ccc(F)cc2)C(=O)N1c1ccccc1C (stereo not drawn),–,–,–,–,–,–
Nc1cccc2c1C(=O)N(CC(=O)NC13CC4CC(CC(C4)C1)C3)C2=O,–,–,–,–,–,–
CCCn1nnc(NC(=S)NC(=O)c2cccs2)n1,–,2µM,?,5.6µM,–,–
COc1ccc(/C=N/NC(=O)c2cccc([N+](=O)[O-])c2)cc1O,–,–,–,?,–,–
Cn1c(SCC(=O)Nc2cccnc2Cl)nnc1-c1ccco1,·,·,–,·,–,·
CC(C)C(=O)Nc1ccc(-c2nc3ccccc3c(=O)o2)cc1,–,11.2µM,–,?,–,–
N#CC(CCc1ccccn1)c1ccccc1 (stereo not drawn),·,·,–,·,–,·
CCCNC(=O)c1ccccc1NC(=O)c1ccccc1N(C)S(=O)(=O)c1ccc(C)cc1,–,–,–,–,–,–
CC(C)CNC(=S)NC(=O)c1csc([N+](=O)[O-])c1,–,?,–,?,–,–
CC1=CC(=O)C=C(C)C1=NOC(=O)c1cccc([N+](=O)[O-])c1,–,11µM,?,?,–,–
Cc1ccc(/C=N/Nc2nncc(-c3ccccc3)n2)o1,–,8.9µM,–,13µM,–,–
CC1=C(C#N)C(=O)N(C2CCS(=O)(=O)C2)C(=O)/C1=C\c1ccco1 (stereo not drawn),·,–,·,?,·,-31
Cc1cc(C)cc(Nc2nnc(-n3nc(C)cc3C)c3ccccc23)c1,·,·,–,·,–,·
CC1CCc2nc3ccc(S(=O)(=O)N4CCC(C(=O)N5CCCCC5)CC4)cc3c(C(=O)O)c2C1 (stereo not drawn),–,–,–,–,–,–
Cc1ccccc1-c1ocnc1C(=O)Nc1ccccc1NC(=O)c1ccccn1,–,2.24µM,–,7.08µM,–,–
COc1ccc(-n2nc(C(=O)c3cccs3)cc(-c3nc4ccccc4[nH]3)c2=N)cc1,–,3.2µM,–,3.5µM,–,–
O=C(CN1CCCCCC1)Nc1ccccc1F,–,–,–,–,–,–
Cc1cccn2c(=O)c(C=O)c(Cl)nc12,–,14µM,?,?,–,–
CCn1cc(C(=O)O)c(=O)c2cc(F)c(N3CCN(C(=S)NC(=O)c4cccc(F)c4)CC3)cc21,·,2.82µM,–,–,–,–
Cc1ccc(S(=O)(=O)N2CCN(c3ccnc4cc(Cl)ccc34)CC2)cc1,–,?,–,16µM,–,–
CCCCOc1ccc(Cn2c(=O)oc3ccccc32)cc1,·,–,–,–,–,–
C=C(C)COc1ccc(-c2[nH]ncc2-c2ccc(OC)c(OC)c2)c(O)c1,–,1.8µM,–,2.5µM,–,–
